# A selection: hits, their analogues and other compounds. The true share with any hit is near 12%.
# BAZ2B block: blocks human BAZ2B. Q9UIF8. AlphaScreen BAZ2B-H3K14Ac peptide displacement. Potency, µM (highest dose often 114 µM), for the others: top-dose activity change, negative = inhibition, hits mostly inhibitors. 360,000 tested, 4.4% active. AID 504333; note: % is set by controls: 0 for no effect and ±100 for the full control effect; nearly all actives have a fitted effect of over 60% in size
#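 Protein-peptide AlphaScreen: BAZ2B 50 nM, b-H3K14Ac 50 nM, 1x PBS pH 7.4 + 0.01% Tween-20. Preincubation 30 min RT; cpd 30 min RT (top 110 uM); beads 20 min RT, light-protected.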
# HP1b binding inh: HP1-beta chromodomain-methylated histone interaction inhibition; P83916; AlphaScreen HP1-beta / biotin-H3K9me3 peptide binding; Potency, µM (titrated, usually from 114 µM), inactives show at the top dose activity change, negative = inhibition, hits mostly inhibitors; 390,000 tested, 0.56% active; AID 540317; note: nearly all actives have a fitted effect of over 70% in size
# Target sequence (P83916 whole entry, looked up): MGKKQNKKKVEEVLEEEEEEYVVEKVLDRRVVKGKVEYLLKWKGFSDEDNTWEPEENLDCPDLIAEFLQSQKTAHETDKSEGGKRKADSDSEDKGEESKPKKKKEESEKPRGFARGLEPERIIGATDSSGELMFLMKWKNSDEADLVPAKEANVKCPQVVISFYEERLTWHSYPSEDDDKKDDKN
#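 AlphaScreen: HP1-beta (50 nM) preformed 30 min with biotin-H3(1-18)K9me3 peptide (50 nM) in PBS pH 7.4, 0.01% Tween-20. Compound added for 30 min at RT, then streptavidin donor/nickel chelate acceptor beads (10 ug/mL) for 30 min.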
# L3MBTL1 block: L3MBTL1 (human) inhibition | Q9Y468 | AlphaScreen L3MBTL1–H3K9me1 peptide binding | Potency, µM (highest dose often 57.1 µM), without a hit: at the highest dose activity, negative = inhibition, hits mostly inhibitors | 230,000 tested, 0.66% active | AID 485360; note: % is set by controls: 0 for no effect and ±100 for the full control effect; nearly all actives have a fitted effect of over 60% in size
#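 L3MBTL1 (50 nM) pre-complexed 30 min with biotinylated H3(1-15)K9me1 peptide (75 nM), then compounds added for 30 min at room temperature; AlphaScreen streptavidin donor/nickel chelate acceptor beads (10 ug/mL final) read after 30 min dark incubation.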
# Sfp PPTase inh: Sfp phosphopantetheinyl transferase inhibition; Q9F4F7; Biochemical Sfp PPTase activity, qHTS; Potency, µM, for inactives: largest response in the series, negative = inhibition, actives largely listed as inhibitors; 310,000 tested, 3.5% active;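 note: the enzyme is Sfp with the accession as filed and its product quenches rhodamine fluorescence; 0% = enzyme reaction without inhibitor and -100% = no enzyme wells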
#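 Reaction rates are the 30-min fluorescence difference (ex 525, em 598 nm) in wells containing 15 nM Sfp, 5 uM rhodamine-CoA and 12.5 uM BHQ-2-YbbR at pH 7.6 with 10 mM MgCl2.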
# JMJD2A Tudor: inhibitors of human JMJD2A Tudor domain; O75164; AlphaScreen JMJD2A-Tudor / H3K4me3 peptide binding; Potency, µM (titrated, usually from 114 µM), for inactives: at the highest dose activity change, negative = inhibition, usual class: inhibitors; 390,000 tested, 4.4% active; AID 504339; note: % is set by controls: 0 for no effect and ±100 for the full control effect; nearly all actives have a fitted effect of over 50% in size
# G9a inh: blocks human histone lysine methyltransferase G9a | G9a H3K9 monomethylation, AlphaScreen, 2 h | Potency, µM (highest dose often 102 µM), inactives show at the highest dose activity, negative = inhibition, actives largely listed as inhibitors | 350,000 tested, 8.8% active; note: % is set by controls: 0 for no effect and ±100 for the full control effect; nearly all actives have a fitted effect of over 75% in size
# Target sequence (Q96KQ7 913-1193 limits assumed): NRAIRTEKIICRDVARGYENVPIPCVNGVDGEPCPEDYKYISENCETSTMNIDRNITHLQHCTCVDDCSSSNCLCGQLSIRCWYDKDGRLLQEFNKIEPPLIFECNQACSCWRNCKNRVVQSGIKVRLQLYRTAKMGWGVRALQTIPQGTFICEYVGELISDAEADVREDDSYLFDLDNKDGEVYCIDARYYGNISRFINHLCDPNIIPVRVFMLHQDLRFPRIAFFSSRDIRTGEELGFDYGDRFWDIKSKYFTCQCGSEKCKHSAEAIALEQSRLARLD
#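 G9a (20 nM) preincubated 15 min RT with compounds, then 500 nM biotinylated H3K9 peptide and 20 uM SAM added; 2 h RT reaction. Monomethyl-H3K9 product detected by AlphaScreen with anti-H3K9me1 antibody, streptavidin donor and anti-rabbit IgG acceptor beads.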
# The depositor's hits bear a star; ? = inconclusive; . = no result given; [ ] = dose if it differs, or a comment. Calls come from the whole dose curve; as a rule, active = well fitted curve in the direction sought with a large enough effect; inconclusive = small, poorly fitted or top-dose-only effect, or another doubt; inactive = no such curve, though single readings can be large; an effect the other way counts as inactive or inconclusive. Potency is the fitted concentration of half-maximal effect.
SMILES,BAZ2B block,HP1b binding inh,L3MBTL1 block,Sfp PPTase inh,JMJD2A Tudor,G9a inh
O=c1c2ccccc2nnn1CSc1nc2ccccc2c(=O)n1CCCO,-13.6%,41.1%,.,1.5%,-15.5%,-31.0%
Cc1ccc(OCCCCN(C)Cc2ccccc2)c(Br)c1,-37.1%,?,11.3%,-1.6%,?,11.2µM*
O=CN1CCCN(C(=O)CC2C(=O)NCCN2Cc2cccc(Oc3ccccc3)c2)CC1 (configuration not stated),-35.9%,46.6%,.,-10.2%,-16.9%,44.7µM*
CCOC(=O)c1cc(S(=O)(=O)Nc2c(C)cc(C)cc2C)[nH]n1,?,21.6%[57 µM],.,.,-28.8%,17.8µM*
N#Cc1c(-c2ccccc2)cc(C2CC2)nc1SCC(=O)O,-32.4%,20.1%,8.7%,-18.0%,-26.1%,11.2µM*
Brc1ccc2c(c1)OCCOCCOc1cc(Br)ccc1OCCOCCOCCO2,-0.6%,61.0%,3.5%,8.1%,2.9%,19.0%[59 µM]
O=C(CNCCc1ccc(Cl)cc1)Nc1ccc(C(=O)N2CCCCC2)cc1,20µM*,?,.,?,3.16µM*,7.94µM*
Cc1ccc(OCCCN2CCOCC2)cc1,?,?,7.2%,-10.1%,10µM*,39.8µM*
CCOc1ccc(C(=O)c2cn(CC(=O)Nc3ccc4c(c3)OCCO4)c3ccc(F)cc3c2=O)cc1,-1.0%,40.5%,.,.,-10.6%,-0.3%[59 µM]
Cc1cc(C)c(S(=O)(=O)/N=C2\C=C(Nc3ccc(C(=O)O)cc3)C(=O)c3ccccc32)c(C)c1,8.91µM*,?,.,50.1µM*,31.6µM*,10µM*
CC(=O)Nc1cccc(S(=O)(=O)N2CCN(S(=O)(=O)c3ccc4c(c3)OCCO4)CC2)c1,.,.,.,.,-22.4%,.
CCOC(=O)CN1C(=O)S/C(=C/c2ccc(OCc3ccc(C(=O)O)cc3)cc2)C1=O,50.1µM*,59.5%,.,-13.9%,?,14.1%[2.33 µM]
CCOc1ccc(CCNC(=O)Cn2nnc(-c3ccccc3Cl)n2)cc1OCC,-12.3%,18.7%,.,.,2.6%,-4.0%[59 µM]
Nc1ccc(S(=O)(=O)N2CCOCC2)cc1,.,30.8%,.,.,-5.0%,.
O=[N+]([O-])c1ccc(NC(=S)N2CCN(S(=O)(=O)c3ccccc3)CC2)cc1,-30.4%,-2.3%,.,10.2%,?,50.1µM*
CCCc1cnc2c(c1SCC(=O)Nc1ccccc1OCC)c(=O)n(C)c(=O)n2C,-2.8%,11.6%,.,.,-0.6%,6.6%[59 µM]
COc1ccc(/C=C2\SC(=S)N(CCC(=O)NC3C=CS(=O)(=O)C3)C2=O)cc1 (configuration not stated),-20.3%[57.1 µM],24.4%,.,5.5%,-23.0%,-10.6%
CCOc1cccc2cc(-c3nc(-c4ccc(Cl)cc4)c(C)s3)c(=O)oc12,0.7%,26.4%,.,.,-11.7%,0.6%[59 µM]
O=C(CCS(=O)(=O)c1ccc(Br)cc1)NCc1ccco1,50.1µM*,42.5%,.,-1.7%,2.3%,-21.4%[59 µM]
CC(=O)Nc1nc(-c2cccs2)cs1,7.3%,12.4%,-0.4%,50.1µM*,-11.0%,?
CC(C)c1ccccc1OCCCN1CCCC1,?,?,?,-3.2%,31.6µM*,39.8µM*
Cc1nn(C)c(C(=O)NC(=S)Nc2ccc([N+](=O)[O-])cc2)c1Cl,-17.3%,4.1%,.,31.6µM*,-22.6%,.
CC(C)(C)n1cnc2cc(NCc3ccc(Br)cc3)ccc21,31.6µM*,?,.,-13.5%,20µM*,50.1µM*
CCN1CCSc2ccc(C(=O)Nc3ccc(NC(C)=O)cc3)cc21,-10.0%,16.2%,.,-7.7%,-23.7%,50.1µM*
